Where two headings read alike, the source gives them in different places. Screen size: about 13,000 compounds; about 3,200 (25%) showed an effect of 50% or more. This is one part of the list.
Tested on: P. falciparum stage V gametocytes
Parameters: BacTiter-Glo ATP luminescence viability of purified stage V gametocytes in 384-well plates, per cent inhibition versus DMSO
Conditions: 48 h, 5 µM, inhibitor

| SMILES | % Inhibition | % Inhibition (% Inhibition) |
| --- | --- | --- |
| CCC(C)NS(=O)(=O)c1ccc2nc(Nc3ccc(C)cc3)n(C3CCCCC3C)c2c1 (stereo not shown) [TCMDC-136231] | -48.39% | – |
| CN(C)CC(=O)Nc1ccc(-c2ccc3ccnc(N)c3c2)cc1 [TCMDC-133427] | 67.97% | – |
| Cc1[nH]c(C)c(-c2ccc(OCc3ccccc3C(F)(F)F)nc2)c(=O)c1Br [TCMDC-135796] | 65.1% | – |
| NC1=NC2(CCCCC2)N(OCCCCCCc2ccccc2)C(N)=N1 [TCMDC-131605] | 26.32% | – |
| Cc1cnc(Nc2cccc(CCN3CCOCC3)c2)nc1NC(C)C [TCMDC-133533] | 57.17% | – |
| CCOc1ccc(-c2nonc2NC(=O)c2ccco2)cc1OCC [TCMDC-125197] | 3.347% | – |
| CCC[C@@H](C(=O)NCCc1cccc(OC)c1)N1C(=O)c2c(ccc(OC)c2OC)C1C(=O)Nc1c(C)cccc1C (stereo partly shown) [TCMDC-141135] | 18.96% | – |
| Cc1cccc2[nH]c(-c3cccc(-c4cccc(NC(=O)Nc5ccc(Cl)c(Cl)c5)c4)c3)nc12 [TCMDC-133277] | -37.89% | – |
| CC(CN1CCN(C)CC1)C(=O)Nc1ccc(-c2csc(-c3nc4ccccc4[nH]3)c2)cc1 (stereo not drawn) [TCMDC-132391] | 31.65% | – |
| COc1cc(C2=NN(S(=O)(=O)c3c(Cl)cc(Cl)cc3Cl)CCCC2)ccc1Cl [TCMDC-136212] | -48.52% | – |
| Cc1ccccc1NC(=S)NC1CCN(CCCCCNC(=O)/C=C/c2ccc(Cl)c(Cl)c2)CC1 [TCMDC-135897] | 97.66% | – |
| CC(Oc1ccc(NC(=O)c2cccs2)cc1)C(=O)c1ccc(Cl)cc1 (stereo not drawn) [TCMDC-125438] | 17.92% | – |
| COc1ccc(C(F)(F)F)cc1N1CCN(CCCCNC(=O)c2ccc(NC(=O)c3ccc(Cl)cc3)cc2)CC1 [TCMDC-138258] | -21.85% | – |
| Cc1cccc2[nH]c(-c3cccc(-c4ccc(NC(=O)C5CCN(C)CC5)cc4)c3)nc12 [TCMDC-132189] | 100.5% | – |
| N#Cc1ccc(NC(=O)c2ccc(Cc3ccc4c(c3)CCN(C3CCC3)CC4)cn2)cc1 [TCMDC-136453] | 22.22% | – |
| Clc1ccc(OCc2ccccc2)c(-c2nc(-c3nc4ccc(Cl)cc4[nH]3)cs2)c1 [TCMDC-136728] | -8.781% | – |
| O=C(/C=C/c1ccc(Cl)c(Cl)c1)NCCCCCN1CCC(NC(=O)Nc2ccc(Cl)c(C(F)(F)F)c2)CC1 [TCMDC-135730] | 1.176% | – |
| Cc1cc(CNCC(CCNc2cc(=O)c3ccccc3[nH]2)NCc2cc(Br)cc(Br)c2)oc1C (stereo not shown) [TCMDC-140347] | 61.99% | – |
| O=C(/C=C/c1cccc(C(F)(F)F)c1)NCCCCCN1CCC(c2c[nH]c3ccccc23)CC1 [TCMDC-139212] | -27.28% | – |
| Fc1ccc2nc(-c3cccc(-c4ccc(CNCCc5ccncc5)cc4)c3)[nH]c2c1 [TCMDC-132854] | 81.48% | – |
| CCOC(=O)c1cc(=O)c2ccc(OCC#N)cc2o1 [TCMDC-131302] | 40.87% | – |
| OC(COc1ccccc1-c1nc2ccccc2o1)CN1CCCN(CCc2ccccc2)CC1 (stereo not shown) [TCMDC-141430] | 28.2% | – |
| O=C(c1cccs1)N(Cc1cccc(-c2ccc(CNC3CCCC3)cc2)c1)C1CCN(Cc2ccccc2)CC1 [TCMDC-140567] | 107% | – |
| COC(=O)/C=C/c1ccc(CC(C)NCC(O)c2cccc(Br)c2)cc1 (stereo not shown) [TCMDC-131443] | 13.24% | – |
| CC(C)C(=O)NC(NC(=S)Nc1ccc(Br)cc1)C(Cl)(Cl)Cl (stereo not shown) [TCMDC-124131] | 29.56% | – |

| SMILES | % Inhibition | % Inhibition (% Inhibition) |
| --- | --- | --- |
| COc1cc(NCC(O)CNc2cc(OC)c3ccccc3n2)nc2ccccc12 [TCMDC-139360] | 55.11% | – |
| Cn1cncc1C(=O)Nc1cccc(-c2cccc(-c3nc4ccccc4[nH]3)c2)c1 [TCMDC-137054] | 26.78% | – |
| CCCNC(=O)c1cncc(-c2ccc(CNCCCc3ccccc3)cc2)c1 [TCMDC-134248] | 11.91% | – |
| CCCC(=O)Nc1ccc(Cl)c(NC(=O)COc2cc(C)ccc2C(C)C)c1 [TCMDC-123706] | -6.515% | – |
| Cc1ccc(NC(=O)c2ccc3ncccc3c2)cc1OC1CCN(Cc2ccco2)C1 (stereo not drawn) [TCMDC-133985] | 61.5% | – |
| COc1ccc(NS(=O)(=O)c2cccc(C(=O)Nc3ccc(C(F)(F)F)cc3)c2)cc1N1CCN(CC(C)C)CC1 [TCMDC-141780] | -61.2% | – |
| COc1cc(-c2nc(-c3ccc4c(c3)CCC4=NO)c(-c3ccncc3)[nH]2)ccc1OCCN1CCN(C)CC1 [TCMDC-141256] | -11.77% | – |
| COc1cccc(CC(=O)N2CCC(n3c(C)nc4ccc(F)cc43)CC2)c1 [TCMDC-124792] | 80.7% | – |
| CCOC(=O)C(=CNc1ccc(Cc2cnc(N)nc2N)cc1CC)C(=O)OCC [TCMDC-137346] | 53.58% | – |
| CCNc1cc(C(=O)N[C@@H](Cc2ccccc2)[C@H](O)CNCCC(C)(C)C)c(F)c(N2CCCCS2(=O)=O)c1 [TCMDC-135165] | 62.14% | – |
| CCCCCCCc1cc(=O)c2ccccc2[nH]1 [TCMDC-132026] | 46.19% | – |
| CCOc1cc2ncnc(Nc3ccc(OCc4c(F)cccc4F)c(OC)c3)c2cc1OCC [TCMDC-131911] | 15.37% | – |
| CC[C@H]1CN2CC[C@@H]1C[C@H]2[C@H](O)c1cc(N2CCC(C(N)=O)CC2)nc2ccc(OC)cc12 [TCMDC-141441] | -22.84% | – |
| CN(C)Cc1ccc(-c2ccc(NC(=O)c3ccc4c(=O)n(Cc5ccccc5)cnc4c3)cc2)cc1 [TCMDC-132361] | 121.5% | – |
| Cc1[nH]c(C)c(-c2ccc(CCc3cccc(C(F)(F)F)c3)nc2)c(=O)c1Cl [TCMDC-136014] | 76.88% | – |
| NC1CCCN(Cc2cccc(-c3ccc(-c4nc5ccccc5[nH]4)cc3)c2)C1 (stereo not shown) [TCMDC-133848] | 22.08% | – |
| COc1ccc(CN(C)CCCOc2ccc(NC(=O)C=Cc3ccc(C(C)(C)C)cc3)cc2)cc1OC [TCMDC-138277] | -85.5% | – |
| COc1cc2ccccc2cc1CNCCCCCCNCc1cc2ccccc2cc1OC [TCMDC-137955] | 4.122% | – |
| O=C(NC12CC3CC(CC(C3)C1)C2)C(=O)c1c[nH]c2ccccc12 [TCMDC-123481] | -3.925% | – |
| CCOc1ccccc1CNc1nccc(NCCc2cn(C)c3ccccc23)n1 [TCMDC-135123] | 47.81% | – |
| CCN1CCc2nc3ccccc3c(C(=O)Nc3ccc(C#N)cc3)c2C1 [TCMDC-124513] | 54.17% | – |
| COC(=O)/C=C/c1ccc(CC(C)NCC(O)c2cccc(C(F)(F)F)c2)cc1 (stereo not shown) [TCMDC-131448] | – | -0.1444% |
| COc1ccc(NC(=O)NC2CCN(c3ccnc4ccccc34)C2)cc1 (stereo not shown) [TCMDC-133575] | 3.669% | – |
| c1csc(-c2ccc3c(c2)CC(NCc2c[nH]c4cnccc24)C3)c1 (stereo not shown) [TCMDC-134833] | 42.25% | – |
| O=C(NCCc1cccc(F)c1)c1ccc(N2CCN(c3ccncc3)CC2)cn1 [TCMDC-135153] | 19.99% | – |

| SMILES | % Inhibition | % Inhibition (% Inhibition) |
| --- | --- | --- |
| CCN(CC)S(=O)(=O)n1ncc2c3c(N)nc(N)nc3ccc21 [TCMDC-137302] | -23.31% | – |
| COc1cc(SC)c(Br)cc1-c1nc2ccncc2[nH]1 [TCMDC-138164] | -13.77% | – |
| COCCCn1c(=N)c(C(=O)NCCc2ccc(OC)cc2)cc2c(=O)n3cccc(C)c3nc21 [TCMDC-125085] | 9.799% | – |
| S=C(NCCCCCN1CCC(c2c[nH]c3ccccc23)CC1)Nc1ccc(Cl)c(Cl)c1 [TCMDC-139170] | -11.79% | – |
| CCOc1ccc(-c2nonc2NC(=O)c2ccccc2OC)cc1OCC [TCMDC-125198] | 87.63% | – |
| Cc1ccc2nc(C)cc(Nc3ccccc3O)c2c1 [TCMDC-123660] | -31.17% | – |
| Nc1nc(N)c2c(ccc3c2ccn3CCCC(F)(F)F)n1 [TCMDC-138622] | 32.41% | – |
| O=C(Nc1ccc(C(F)(F)F)cc1)c1ccc(S(=O)(=O)NC2CCCN(CC3CCCCC3)C2)cc1 (stereo not shown) [TCMDC-133678] | 5.433% | – |
| COc1ccc(CNC2CCN(C)CC2)cc1-c1ccc(S(=O)(=O)NCc2cccnc2)s1 [TCMDC-132261] | 20.62% | – |
| Cc1nc(-c2nc(NCCc3c(C)noc3C)ncc2-c2ccsc2)sc1C [TCMDC-125357] | 20.64% | – |
| CCCCCCNc1cc(C)nc2ccc(OC)cc12.Cl [TCMDC-137623] | -4.593% | – |
| O=C(/C=C/c1ccc(Cl)c(Cl)c1)NCCCCCN1CC[C@H](NC(=O)c2ccc3c(c2)OCO3)C1 [TCMDC-139563] | 17.23% | – |
| O=C(/C=C/c1ccc(Cl)c(Cl)c1)NC1CCC(CN2CCC(c3c[nH]c4cc(O)ccc34)CC2)CC1 (stereo not shown) [TCMDC-139642] | 41.76% | – |
| CCCC1N=C(N)N=C(N)N1c1ccc(Cl)cc1 (stereo not drawn) [TCMDC-131296] | -9.139% | – |
| COc1cc(Cc2cnc(N)nc2N)cc(OC)c1OCCCCCN1C(=O)c2ccccc2C1=O [TCMDC-138036] | 16.13% | – |
| O=C(O)c1ccc2nc(-c3ccccn3)c(-c3ccccn3)nc2c1 [TCMDC-123820] | -4.631% | – |
| C[C@H](Cc1ccc(C[C@@H](C)NC[C@H](O)c2cccc(Cl)c2)cc1)NC[C@H](O)COc1ccccc1 [TCMDC-131549] | 104.7% | – |
| Clc1cccc(C=NNc2ccnc3ccccc23)c1 [TCMDC-142057] | -48.21% | – |
| CN1CCN(c2ccnc3ccc(NC(=O)Cc4ccc5ccccc5c4)cc23)CC1 [TCMDC-139351] | 4.671% | – |
| CC[C@H]1CN2CC[C@H]1C[C@H]2[C@H](O)c1cc(/C=C/c2ccccc2)nc2ccc(OC)cc12 [TCMDC-141329] | 62.86% | – |
| O=C(Nc1ccc(Cl)cn1)c1sc2ccccc2c1O [TCMDC-124520] | -11.35% | – |
| CC(C)(CNC(=O)[C@@H]1CCCCN1)c1nc(-c2ccc(Cl)c(O)c2)c(-c2ccncc2)[nH]1 [TCMDC-141079] | -69.36% | – |
| CCOc1c(CNCCCCCCNCc2ccc3ccccc3c2OCC)ccc2ccccc12 [TCMDC-137942] | 73.68% | – |

Reference: article PMC4552634, “A New Set of Chemical Starting Points with Plasmodium falciparum Transmission-Blocking Potential for Antimalarial Drug Discovery” (PLoS ONE, 2015)
